Source: PubChem BioAssay
Mdm2-MdmX inh = human Mdm2/MdmX binding inhibition. O15151+Q00987. SaOS-2 split-luciferase Mdm2/MdmX complementation, luminescence. inhibition, % at 8 µM. actives 3% (n = 330,000);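 active means inhibition of at least 50% at 8 µM in the primary screen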
Peg3 promoter = Peg3 promoter activity inhibition; HeLa PEG-Prom luciferase reporter, luminescence, overnight; inhibition, % at 20 µM; actives 1.7% (n = 360,000); AID 588405;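 active means inhibition of at least 50% at 20 µM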
KKLEB cytotox = reduces viability of KKLEB cystic fibrosis airway cells. KKLEB CF airway cells viability, ATPlite luminescence, overnight; active compounds read low; cells stimulated with P. aeruginosa culture filtrate. activity change (cytotoxicity), % at 5 µM. actives 0.36% (n = 360,000). AID 602141;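 active means corrected activity change at or below -50% at 5 µM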
CF NFkB block = inhibitors of cystic fibrosis induced NF-kB; KKLEB NF-kB-GFP reporter, PAF-induced, GFP fluorescence overnight; inhibition, % at 5 µM; actives 0.86% (n = 360,000); AID 588850;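 active means at least 50% inhibition at 5 µM, scaled per plate between neutral and stimulator controls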;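 further: PAF is a Pseudomonas aeruginosa culture filtrate used as stimulus; plate controls were PAF-stimulated DMSO wells for no effect and unstimulated DMSO wells for full effect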
HSP90 inh = HSP90 refolding inhibition in rabbit reticulocyte lysate. actives 0.91% (n = 290,000). luciferase refolding luminescence, 3 h. AID 1789. inhibition, % at 5.6 µM;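 active means inhibition above the screen-wide mean plus 3 SD, computed separately per campaign, cut at about 16% in these data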;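 further: 0% = DMSO wells and 100% = 60 µM geldanamycin wells; inhibitors lower the luminescence because luciferase stays unfolded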
LGR2 inh = blocks bursicon-induced cAMP signaling via Drosophila LGR2; HEK293 LGR2, CRE-luciferase, bursicon-stimulated, 4 h; inhibition, % at 9.99 µM; actives 0.35% (n = 380,000); AID 720647;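 active means drop in luminescence signal, shown as inhibition above about 50% in the replicate tests, limit read from the data, passing the limit was not always enough; inconclusive means probably only some replicates passing the limit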;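 further: agonist challenge used bursicon conditioned medium at about half maximal strength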
HSP90 confirm = confirmation of HSP90 inhibitors; shares compounds with HSP90 inh; rabbit reticulocyte lysate, luciferase refolding luminescence, 3 h; inhibition, % at 5.9 µM; actives 64% (n = 2,300); AID 1846; in the data active means inhibition above about 18%;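 further: 0% = vehicle wells and 100% = reference inhibitor wells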
luciferase ctr = blocks native firefly luciferase in HSP90 counter-screen | shares compounds with HSP90 inh | purified native firefly luciferase, luminescence | inhibition, % at 5.9 µM | actives 48% (n = 2,300) | AID 1847;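 active means inhibition above the mean inhibition of all tested sample wells plus 3 SD, cut at about 10% in these data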;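 further: 0% = DMSO with luciferase and 100% = wells lacking luciferase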
Target sequence (P08659 whole entry, looked up): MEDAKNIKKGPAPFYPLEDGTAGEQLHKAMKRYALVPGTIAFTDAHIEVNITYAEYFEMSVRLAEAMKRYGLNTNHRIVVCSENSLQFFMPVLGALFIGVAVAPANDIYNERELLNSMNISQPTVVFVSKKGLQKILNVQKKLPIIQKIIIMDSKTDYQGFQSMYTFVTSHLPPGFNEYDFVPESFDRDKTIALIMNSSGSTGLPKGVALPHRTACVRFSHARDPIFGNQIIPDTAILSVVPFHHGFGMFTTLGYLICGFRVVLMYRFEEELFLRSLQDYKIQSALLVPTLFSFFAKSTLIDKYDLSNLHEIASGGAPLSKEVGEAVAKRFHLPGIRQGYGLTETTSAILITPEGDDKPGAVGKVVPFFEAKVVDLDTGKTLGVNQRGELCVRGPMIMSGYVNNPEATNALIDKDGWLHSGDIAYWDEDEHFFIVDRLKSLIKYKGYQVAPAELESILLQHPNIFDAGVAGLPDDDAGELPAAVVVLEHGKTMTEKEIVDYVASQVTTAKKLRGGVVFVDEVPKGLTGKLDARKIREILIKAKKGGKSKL
* hit, by the source's call; ? = inconclusive; . = no result given. In the library only some 3.6% were active in any assay of this set; here they are far more common.

SMILES	Mdm2-MdmX inh	Peg3 promoter	KKLEB cytotox	CF NFkB block	HSP90 inh	LGR2 inh	HSP90 confirm	luciferase ctr
CCc1ccc(/C=N/NC(=O)c2ccccn2)cc1	-48	10	-22	-8	23*	71*	73*	65*
Cc1c(C)c2ccc(OCc3ccc(C(=O)O)o3)c(C)c2oc1=O	6	-41	-4	11	75*	.	87*	45*
COc1ccc(NC(=O)Nc2ccc3c(c2)C(=O)N([C@H](C)CO)C[C@H](C)[C@H](CN(C)C(=O)NC(C)C)O3)cc1	.	.	.	.	.	0	.	.
Cn1cnc(S(=O)(=O)N[C@H]2CC[C@@H](CC(=O)Nc3ccc(-c4ccccc4)cc3)O[C@@H]2CO)c1	.	.	.	.	.	-29	.	.
Cc1cc(O)c(N)c(C)c1Cl	4	2	9	8	43*	-23	81*	-4
COC(=O)c1ccccc1OCCCOc1ccc(C)cc1OC	-21	.	.	.	94*	.	100*	-10
COc1ccc2c(c1)Cc1sc(NC(=O)c3ccccc3)nc1-2	-9	-217	14	-18	18*	.	-3	-28
c1ccc2nc(-c3nc4ccccc4[nH]3)ccc2c1	-123	-24	0	-14	26*	.	72*	62*
COc1ccc(S(=O)(=O)Nc2ccc3c(c2)C(=O)N([C@@H](C)CO)C[C@@H](C)[C@@H](CN(C)S(=O)(=O)c2cn(C)cn2)OCCCC[C@@H](C)O3)cc1	.	.	.	.	.	3	.	.
CCCCN(C)C(=O)c1cc2cc3ccc(OC)cc3nc2s1	-162	-74	-38	-2	30*	.	39*	27*
O=c1c2ccccc2cnn1Cc1nnc(-c2cccs2)o1	-12	-16	9	-13	19*	-14	-1	-5
CN(C)c1ccc(/C=C/C=C2/SC(=S)N(c3ccccc3)C2=O)cc1	31	-142	-9	-14	34*	.	21*	12*
COc1ccc(C(=O)Nc2ccc(N3CCN(C(=O)c4ccccc4)CC3)cc2)cc1[N+](=O)[O-]	9	13	-4	7	4	-3	.	.
Cc1ccccc1C(=O)Nc1ccc2c(c1)OCO2	-88	-110	-11	5	22*	.	36*	15*
CC(C)NC(=O)NCC[C@@H]1CC[C@@H](NS(=O)(=O)c2ccc(-c3ccccc3)cc2)[C@@H](CO)O1	.	.	.	.	.	12	.	.
O=C(NC(=S)Nc1ccc2c(c1)OCCO2)c1ccco1	-76	-223	-6	3	24*	.	20*	3
CN(C)C(=O)c1cccc(-c2cccc(-c3nc(C(=O)NCc4ccccc4)cc4c3[C@H](CCO)N([S@@](=O)C(C)(C)C)C4)c2)c1	.	.	.	.	.	-26	.	.
COc1ccc(NC(=O)N2CC(=O)N3[C@H](CO)[C@H](c4ccc(C5=CCCC5)cc4)[C@H]3C2)cc1	.	.	.	.	.	-9	.	.
CC(=O)c1cc(-c2ccccc2)n(CCC(=O)NC2CCCCC2)c1C	7	13	8	-5	27*	-16	1	-4
COCC(=O)Nc1ccc2c(c1)OC[C@@H](C)N(Cc1ccncc1)C[C@@H](C)[C@@H](OC)CN(C)C2=O	.	.	.	.	.	-10	.	.
CCC(=O)N(C)C[C@H]1Oc2cc(Br)ccc2S(=O)(=O)N([C@@H](C)CO)C[C@@H]1C	.	.	.	.	.	0	.	.
CC(=O)N(C)c1ccc(N=NC2C(=O)N(C(N)=S)N=C2C)cc1 (configuration not stated)	-57	-201	4	1	18*	29	18*	-7
Cc1onc(-c2cccc(Cl)c2Cl)c1C(=O)O/N=C(\N)c1ccc([N+](=O)[O-])o1	48	6	4	-13	33*	28	-4	-7
Cc1noc(C)c1NC(=O)Nc1ccc2c(c1)CC(=O)N([C@H](C)CO)C[C@@H](C)[C@H](CN(C)Cc1ccc(-c3ccccc3)cc1)O2	.	.	.	.	.	-5	.	.
CC(C)C(N)c1csc(NC(=O)Nc2cccc(Cl)c2)n1 (configuration not stated)	.	24	-29	13	.	1	.	.
c1csc(-c2nc(CN3CCSCC3)cs2)c1	-64	-57	-22	3	27*	?	55*	31*
CC1(C)CCc2cc(-c3ccnc(=S)[nH]3)ccc2O1	-2	-177	-4	4	18*	.	9	-17
